Source: PubChem BioAssay (The Scripps Research Institute Molecular Screening Center)
GPR151 ag = activators of human GPR151, primary screen, cell-based, PathHunter beta-arrestin, luminescence; G-protein coupled receptor 151 (Homo sapiens), Q8TDV0; PathHunter beta-arrestin GPR151 cells; activation, % at 11.2 µM; hit rate 1% among 650,000; in the data active = activation above about 4.9%;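 also: 0% = median of compound wells and 100% = cells with positive control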
TEAD-YAP block = TEAD-YAP interaction inhibition, primary screen, TEAD-YAP interaction inhibitor project, luminescence, HEK-TIYL cells | TEAD-Gal4/YAP UAS-luciferase luminescence | inhibition, % at 9.12 µM | hit rate 1.4% among 640,000 | AID 1259422, 2018; in the data active = inhibition above about 32%;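 also: 0% = median of test compound wells and 100% = reference inhibitor wells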
MITF inh = MITF inhibitors, primary screen, biochemical, AlphaScreen, human; Microphthalmia-associated transcription factor (Homo sapiens), O75030; AlphaScreen MITF homodimerization, bead proximity signal; inhibition, % at 2.6 µM; hit rate 0.91% among 650,000; AID 1259374, 2018; in the data active = inhibition above about 50%;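 also: 0% = vehicle wells with protein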
Target sequence (O75030 whole entry, looked up): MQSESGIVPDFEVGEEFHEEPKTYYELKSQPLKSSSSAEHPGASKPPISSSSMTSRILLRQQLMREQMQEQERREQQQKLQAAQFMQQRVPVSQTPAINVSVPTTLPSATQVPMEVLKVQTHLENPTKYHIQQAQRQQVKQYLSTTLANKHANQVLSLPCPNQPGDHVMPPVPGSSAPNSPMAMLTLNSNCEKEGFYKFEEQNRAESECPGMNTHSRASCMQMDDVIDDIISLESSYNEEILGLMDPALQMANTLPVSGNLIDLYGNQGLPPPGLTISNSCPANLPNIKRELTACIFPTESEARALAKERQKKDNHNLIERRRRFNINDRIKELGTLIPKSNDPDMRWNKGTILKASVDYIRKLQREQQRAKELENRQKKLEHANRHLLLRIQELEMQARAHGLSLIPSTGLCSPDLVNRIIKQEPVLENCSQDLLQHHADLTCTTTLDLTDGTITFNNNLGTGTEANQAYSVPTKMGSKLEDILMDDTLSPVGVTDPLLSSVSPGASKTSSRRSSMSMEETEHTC
FBW7 activator = FBW7 E3 ligase activators, primary screen, biochemical, AlphaScreen, human. F-box/WD repeat-containing protein 7 (Homo sapiens), Q969H0. AlphaScreen FBW7–phospho-cyclin E peptide binding, activator screen. normalized activity (activation), % at 26.1 µM. hit rate 0.13% among 650,000; in the data active = normalized activity above about 1.9%;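 also: purified mutant Fbw7 with reduced substrate affinity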
GPR151 conf act = GPR151 activators, triplicate retest, confirmation, cell-based, PathHunter beta-arrestin, luminescence; shares compounds with GPR151 ag; GPR151 PathHunter beta-arrestin cells, 90 min; % of EA-reagent control over plate median; activation, % at 11.2 µM; 6,700 tested, under 10 active; AID 1508609, 2020;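 active = mean percent activation across replicates above the confirmation screen cutoff of 4.91%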
GPR119 ag = GPR119 activators in beta-arrestin cells, counter-screen for GPR151 activator project, cell-based, PathHunter beta-arrestin, luminescence, triplicate; shares compounds with GPR151 ag; 90 min; 0 = compound-well median, 100 = enzyme-acceptor control; activation, % at 11.2 µM; hit rate 0.3% among 6,700;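 active = mean percent activation in the counterscreen above 29.09%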;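 also: counterscreen on off-target GPR119 to flag nonselective hits from the GPR151 activator screen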
* hit, by the source's call. An excerpt weighted towards active compounds, which were near 3.5% of everything screened.

For CCC(=O)Nc1nc2n(n1)C(c1ccccc1)CC(c1ccc(Cl)cc1)N2 (stereo unspecified) the results were GPR151 ag -0.9, TEAD-YAP block 2.9, MITF inh 11.6 and FBW7 activator -0.2.
COc1ccc(OCC(=O)NCCSc2ccccc2)cc1 was read as GPR151 ag 10.2*, TEAD-YAP block -22.0, MITF inh 0.7, FBW7 activator 0.0, GPR151 conf act 0.1 and GPR119 ag 7.4.
CCCC(=Nc1ccccc1OC)C1=C(O)C(C(=O)OC)C(C)(C)CC1=O (stereo unspecified) was read as GPR151 ag -0.3, TEAD-YAP block 4.5, MITF inh -7.1 and FBW7 activator 0.0.
Screening Cn1c(Nc2nc3ccc(C(=O)Nc4ccc(N5CCOCC5)cc4)cc3s2)nc2ccccc21 returned GPR151 ag 0.3, TEAD-YAP block 7.3, MITF inh 9.7 and FBW7 activator -0.1.
Screening CC(C)c1ccc(NC(=O)CSc2nc3cc4c(cc3c(=O)n2CCC2=CCCCC2)OCO4)cc1 returned GPR151 ag 5.9*, TEAD-YAP block 3.5, MITF inh -4.0, FBW7 activator -0.2, GPR151 conf act -0.6 and GPR119 ag 7.2.
`COC(=O)c1ccc(NC(=O)CCS(=O)(=O)c2ccc(OC)cc2)cc1` gave GPR151 ag 5.0*, TEAD-YAP block -5.4, MITF inh -2.6, FBW7 activator 0.1, GPR151 conf act -0.2 and GPR119 ag -1.2.
`Cc1ccc(NC(=O)C2CC(Cl)=CCC2C(=O)O)cc1[N+](=O)[O-]` (stereo unspecified) gave GPR151 ag 17.7*, TEAD-YAP block 9.0, MITF inh -5.6, FBW7 activator 0.1, GPR151 conf act 0.1 and GPR119 ag -3.7.
`O=C(N=C1N=C2C=CC(Cl)=CN2Cc2ccccc21)c1ccc(Cl)c([N+](=O)[O-])c1` gave GPR151 ag 16.8*, TEAD-YAP block -15.8, MITF inh -0.7, FBW7 activator 0.0, GPR151 conf act 1.3 and GPR119 ag -5.8.
O=c1ccn(C2OC(COc3ccc([N+](=O)[O-])cc3)C(O)C2O)c(=O)[nH]1 (stereo unspecified) was read as GPR151 ag 0.4, TEAD-YAP block 1.1, MITF inh 6.7 and FBW7 activator -0.1.
`CCN(CC)S(=O)(=O)c1cccc(C(=O)NN)c1` gave GPR151 ag 5.5*, TEAD-YAP block -11.3, MITF inh -3.4, FBW7 activator -0.1, GPR151 conf act -0.2 and GPR119 ag -8.8.
CC(C)OC(=O)COc1ccc(C(=O)NCc2ccccc2)cc1 was read as GPR151 ag 5.3*, TEAD-YAP block 7.3, MITF inh -3.9, FBW7 activator 0.7, GPR151 conf act -0.5 and GPR119 ag -8.7.
For Cc1[nH]c2ccccc2c1/C=N/NC(=O)c1ccccc1O the results were GPR151 ag 0.1, TEAD-YAP block -9.6, MITF inh 14.8 and FBW7 activator 0.1.
COC(=O)[C@H]1CN(C(=O)c2cnn(C(C)C)c2)C[C@@H]1c1ccc(F)cc1 was read as GPR151 ag 5.7*, TEAD-YAP block 2.7, MITF inh -10.0, FBW7 activator -0.1, GPR151 conf act 0.3 and GPR119 ag -1.5.
`CCOC(=O)c1nccn1Cc1ccccc1Cl` gave GPR151 ag 9.4*, TEAD-YAP block -10.8, MITF inh 6.6, FBW7 activator 0.0, GPR151 conf act -0.6 and GPR119 ag -6.4.
`COc1cccc(N2CCN(C(=O)C3=C(C)C(=O)OC34CCCCC4)CC2)c1` gave GPR151 ag 5.6*, TEAD-YAP block -1.8, MITF inh -5.5, FBW7 activator 0.1, GPR151 conf act -0.2 and GPR119 ag 1.2.
For COc1cccc(-n2c(SC)nnc2-c2ccc(O)cc2)c1 the results were GPR151 ag 0.2, TEAD-YAP block -5.2, MITF inh 23.0 and FBW7 activator 0.3.
`C=CCOc1c(/C=C2/SC(=S)N(CCC(=O)O)C2=O)cccc1OC` gave GPR151 ag -0.8, TEAD-YAP block -2.5, MITF inh -23.3 and FBW7 activator -1.0.
Cc1ccccc1NC(=O)NC1(C(F)(F)F)Oc2cc(Cl)c(Cl)cc2O1 was read as GPR151 ag -0.7, TEAD-YAP block -3.0, MITF inh -14.8 and FBW7 activator -0.2.
Screening O=C(c1ccncc1)N1CCN(CCc2ccccc2)CC1 returned GPR151 ag -0.5, TEAD-YAP block 1.5, MITF inh 3.9 and FBW7 activator 0.0.
`CCOC(=O)c1cc2c(=O)n3ccccc3nc2n(Cc2ccco2)c1=NC(=O)c1ccc(C)cc1` gave GPR151 ag 1.1, TEAD-YAP block 17.1, MITF inh -11.7 and FBW7 activator 0.0.
O=C(COc1ccc(Cl)cc1)Nc1ccc(Cc2ccncc2)cc1 was read as GPR151 ag 5.4*, TEAD-YAP block -1.4, MITF inh -4.7, FBW7 activator -0.1, GPR151 conf act -1.0 and GPR119 ag -13.4.
Screening CCOC(=O)c1c(NC(=O)CSc2n[nH]c(N)n2)sc(C(C)=O)c1C returned GPR151 ag 13.2*, TEAD-YAP block -3.7, MITF inh 6.4, FBW7 activator 0.3, GPR151 conf act 0.0 and GPR119 ag -3.5.
`O=C(NCC1CCCCC1)C1CCCN1C(=O)NC1CCCCC1` (stereo unspecified) gave GPR151 ag 0.4, TEAD-YAP block 2.6, MITF inh 3.9 and FBW7 activator -0.1.
Screening CCOc1cc(/C=N/NC(=O)c2cc(-c3ccc(C)o3)[nH]n2)ccc1O returned GPR151 ag 7.0*, TEAD-YAP block 21.2, MITF inh 15.4, FBW7 activator 0.1, GPR151 conf act -0.3 and GPR119 ag -7.9.
COc1c(Cl)cc(C(=O)Nc2cccc(C(=O)O)c2)cc1Cl was read as GPR151 ag 5.7*, TEAD-YAP block -26.0, MITF inh 6.2, FBW7 activator 0.1, GPR151 conf act 0.6 and GPR119 ag 16.6.
O=C(N/N=C/c1ccncc1)c1cc2ccccc2cc1O was read as GPR151 ag 5.0*, TEAD-YAP block 2.7, MITF inh 10.4, FBW7 activator -0.1, GPR151 conf act -2.2 and GPR119 ag -12.6.
